Measured values taken from publication PMC4336329 (PLoS ONE, 2015).
The campaign covered roughly 310,000 compounds. About 14,000 (4.5%) showed an effect of 50% or more. Effects have a minus sign here. Only a selection was taken, and strong results are over-represented in it overall.

biological target: human ether-à-go-go-related gene (hERG) potassium channel (human, UniProt Q12809); test: primary screen, population patch clamp on CHO cells stably expressing hERG; higher = less effect of the substance
Sequence (Q12809 whole entry, looked up): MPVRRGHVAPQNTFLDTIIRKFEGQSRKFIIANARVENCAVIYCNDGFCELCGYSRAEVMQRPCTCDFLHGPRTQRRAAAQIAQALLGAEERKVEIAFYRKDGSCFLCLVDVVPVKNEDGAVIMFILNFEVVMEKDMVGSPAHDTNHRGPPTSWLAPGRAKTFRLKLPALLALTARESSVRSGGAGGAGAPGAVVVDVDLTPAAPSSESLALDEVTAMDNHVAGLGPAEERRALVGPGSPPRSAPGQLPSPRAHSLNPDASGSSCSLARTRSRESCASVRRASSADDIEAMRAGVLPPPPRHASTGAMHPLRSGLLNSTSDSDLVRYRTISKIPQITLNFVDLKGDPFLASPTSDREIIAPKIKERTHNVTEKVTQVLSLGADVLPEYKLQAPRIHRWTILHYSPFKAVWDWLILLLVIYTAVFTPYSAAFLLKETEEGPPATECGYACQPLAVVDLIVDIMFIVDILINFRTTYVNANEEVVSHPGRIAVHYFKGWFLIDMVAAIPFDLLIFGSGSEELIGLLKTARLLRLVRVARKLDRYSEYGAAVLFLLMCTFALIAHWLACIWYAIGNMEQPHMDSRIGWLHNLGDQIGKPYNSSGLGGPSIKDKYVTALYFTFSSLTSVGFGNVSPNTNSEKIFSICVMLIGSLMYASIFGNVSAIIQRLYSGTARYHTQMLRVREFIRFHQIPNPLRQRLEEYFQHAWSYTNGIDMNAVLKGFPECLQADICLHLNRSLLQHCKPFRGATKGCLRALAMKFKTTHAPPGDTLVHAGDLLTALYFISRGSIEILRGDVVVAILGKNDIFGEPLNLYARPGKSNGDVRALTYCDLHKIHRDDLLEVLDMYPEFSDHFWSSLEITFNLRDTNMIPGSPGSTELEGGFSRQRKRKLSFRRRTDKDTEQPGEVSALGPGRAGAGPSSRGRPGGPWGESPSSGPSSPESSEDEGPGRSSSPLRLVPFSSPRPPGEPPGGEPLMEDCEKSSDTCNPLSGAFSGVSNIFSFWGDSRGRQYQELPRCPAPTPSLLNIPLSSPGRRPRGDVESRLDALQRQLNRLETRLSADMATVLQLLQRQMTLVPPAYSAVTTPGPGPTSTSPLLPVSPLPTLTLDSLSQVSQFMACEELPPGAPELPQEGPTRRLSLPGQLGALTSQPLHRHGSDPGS
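Also: peak tail current of the secondary pulse compared with the same well before compound.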

Structure (SMILES) | hERG current change (%, negative = inhibition) at 10uM [%]
Cl.O=C(CCS(=O)(=O)c1ccccc1)N(CCCN1CCOCC1)c1nc2ccccc2s1 | -14.1
Cc1ccc(-n2c(SCC(N)=O)nnc2-c2ccccn2)cc1C | 8.79
Oc1ccc(-c2cc(-c3ccc(O)cc3)nc(-c3ccccc3)n2)cc1 | 20.1
CC(C)CN(C(=O)COC(=O)c1c2c(nc3ccccc13)CCC2)c1c(N)n(Cc2ccccc2)c(=O)[nH]c1=O | 4.06
O=C(COc1coc(CN2CCN(c3ccccc3)CC2)cc1=O)NC1CCCCC1 | -46.1
Cc1oc(-c2cccs2)nc1CN1CCN(Cc2ccc(F)c(F)c2)C(CCO)C1 (centres unmarked) | -47.2
COc1ccc(N2CCN(CCCNC(=O)Cn3c(=O)c4cccn4c4ccccc43)CC2)cc1 | -43.7
O=C(CN1CCN(C(=O)c2ccco2)CC1)NCc1ccc(Cl)cc1 | -64.4
CC(OC(=O)c1cc(Br)ccc1O)C(=O)NC1(C#N)CCCCC1 (centres unmarked) | 27.3
N#Cc1ccc(CSc2nnc(-c3ccccn3)n2-c2ccccc2)cc1 | -42.1
Cc1ccc(Nc2nc(-c3ccc(F)cc3)cs2)nc1 | 17.1
O=C(NCc1ccco1)/C(=C/c1ccc(Br)cc1)NC(=O)c1ccco1 | 0.657
CCOC(=O)N1CCN(C(=O)CSc2nnc(CNC(=O)c3ccccc3F)o2)CC1 | 6.37
N#Cc1ccccc1OCC(=O)Nc1ccc2c(c1)OCCCO2 | 3.08
Cc1cc(C)n(CC(C)NCc2cn[nH]c2-c2ccc(C)c(C)c2)n1 (centres unmarked) | -35.7
O=c1[nH]c(C2CCN(S(=O)(=O)c3ccccc3)CC2)nc2c1nnn2Cc1c(F)cccc1Cl | -2.84
CCC(C)NS(=O)(=O)c1ccc(OCC(=O)Nc2ccc(F)cc2F)cc1 (centres unmarked) | -2.06
Cl.Clc1ccccc1CNCc1ccncc1 | -0.497
O=C(Nc1cccc(S(=O)(=O)N2CCCCC2)c1)c1ccc([N+](=O)[O-])o1 | -51.4
CCCN(CCC)C(=O)C1CCC(CNS(=O)(=O)c2cccc3nsnc23)CC1 (centres unmarked) | -69.5
O=C(CC(c1ccccc1)c1ccccc1)NCC(O)c1ccc([N+](=O)[O-])cc1 (centres unmarked) | -58.1
O=C(O)C(=O)O.O=[N+]([O-])c1cccc(OCCN2CCC(Cc3ccccc3)CC2)c1 | -71.1
O=C(CN1CCCCC1)Nc1cc(Cl)ccc1Oc1ccccc1 | 12.5

Structure (SMILES) | hERG current change (%, negative = inhibition) at 10uM [%]
Cl.OC(COCC1COc2ccccc2O1)CN1CCc2ccccc2C1 (centres unmarked) | -64.9
O=C(O)CC1(CC(=O)Nc2ccc(Cl)cc2C(=O)c2ccccc2)CCCC1 | 6.78
COc1ccc(C2CC(c3cccs3)=NN2C(=O)CCC(=O)O)cc1 (centres unmarked) | 10.5
CC(C(=O)Nc1cccc([N+](=O)[O-])c1)N1CCN(C/C=C/c2ccccc2)CC1 (centres unmarked) | -75.6
CCC1(C)NC(=O)N(CC(=O)N2CCC(Cc3ccccc3)CC2)C1=O (centres unmarked) | 3.65
O=C(Cc1ccccc1)N1CCN=C1SCc1cccc([N+](=O)[O-])c1 | -22.6
CSc1nnc2c3ccccc3n(Cc3ccccc3)c2n1 | 25.8
CCc1ccccc1NC(=O)Cc1cn(C)c2ccccc12 | 3.59
CCOP(=O)(CC(C(C)=O)C(O)c1ccccc1)OCC (centres unmarked) | 11.3
O=C(c1cc2ccccc2oc1=O)N(Cc1cccs1)Cc1cccs1 | -14.4
Cc1cccc(N2CCN(C(=O)CCn3c(=O)[nH]c4ccsc4c3=O)CC2C)c1 (centres unmarked) | 21.5
Cc1cccc(NS(=O)(=O)c2cccc(C(=O)N3CCN(c4ccccn4)CC3)c2)c1 | -22.7
COc1ccc(C(=O)Nc2ccnn2C2CCN(CCC(C)c3ccc(C)o3)CC2)cc1 (centres unmarked) | -67
CCOc1ccccc1N1CCN(c2nc(N)c(C#N)c(CC#N)c2C#N)CC1 | -37.2
O=C(c1ccc([N+](=O)[O-])cc1)N1CCSC1c1ccccc1Cl (centres unmarked) | 7.77
CN1C(CC(=O)Nc2ccc(Cl)cc2Cl)c2ccccc2CC1(C)C (centres unmarked) | -76.7
O=C(/C=C/c1cn(CC(O)CN2CCCCCC2)c2ccccc12)c1cccs1 (centres unmarked) | -75.2
Cc1nn(-c2cc(N3CCOCC3)ccc2N)c(=O)c2ccccc12 | 0.574
Cc1ccc2nc(N3CCC(C(=O)N4CCC5(CC4)OCCO5)CC3)sc2c1 | -19.8
O=C(N/N=C/c1ccc(Cl)c([N+](=O)[O-])c1)c1cc(-c2ccccc2)nc2ccccc12 | 17.1
Nc1ccc(N=Nc2ccccc2)c2ccccc12 | 22.4
CC(C(=O)c1ccc(-c2ccccc2)cc1)[n+]1ccccc1.[Br-] (centres unmarked) | 2.72
O=C(CSc1ncn(-c2ccccc2)n1)c1cccs1 | -3.5

Structure (SMILES) | hERG current change (%, negative = inhibition) at 10uM [%]
CCCCC(=O)Nc1nnc(SCC(=O)NCC2CCCO2)s1 (centres unmarked) | -24.8
CS(=O)(=O)N1N=C(c2ccc3nccnc3c2)CC1c1ccccc1 (centres unmarked) | -7.62
CCN(CC)S(=O)(=O)c1cccc(NC(=O)CNc2cccc(S(=O)(=O)N3CCCC3)c2)c1 | 5.46
O=C(Cn1c(=O)n(CC2CCCO2)c(=O)c2ccccc21)N1CCN(c2ccccc2)CC1 (centres unmarked) | -21.8
Cc1occc1-c1nnc(SCC(=O)Nc2ccc(F)cc2)n1Cc1ccccc1 | -49.4
C/C(=N\NC(=O)c1ccc(O)cc1)c1cc2ccccc2o1 | -50.3
O=[N+]([O-])c1ccccc1OCCCCN1CCCCC1 | -32.2
OCc1csc(=Nc2ccccc2)n1-c1ccccc1 | 0.29
CSCCC(NC(=O)COc1ccccc1)C(=O)N1CC(C)CC(C)C1 (centres unmarked) | -41.4
O=C1SCCc2c1n(Cc1ccccc1)c1ccccc21 | 2.89
COc1ccc(OC)c(S(=O)(=O)NC(N)=NCCc2ccccc2OC)c1 | 9.89
COc1ccc(C(c2nnnn2Cc2cccs2)N2CCN(c3ccccc3)CC2)cc1OC (centres unmarked) | -63.5
O=C(OC(C(=O)NCC1CCCO1)c1ccccn1)c1cccs1 (centres unmarked) | 1.83
Cc1csc(SCC(=O)Nc2cc(S(=O)(=O)N3CCOCC3)ccc2N2CCOCC2)n1 | -45.8
CN(CC(=O)Nc1ccccc1Br)C(=O)c1cccn1C | 16.2
COc1cc(O)c(C(CCN2CCCC2)c2ccc3c(c2)OCO3)c(OC)c1 (centres unmarked) | -72.5
C[C@H](NC(=O)c1cc2c(cn1)[nH]c1ccccc12)C(=O)O | 18.4
COC(=O)/C(C#N)=C\c1c(OC)[nH]c2ccccc12 | 14
O=C(NCC(O)c1ccccc1)c1cccc(S(=O)(=O)N2CCOCC2)c1 (centres unmarked) | -18.1
COc1ccc2nc(C)cc(Nc3cccc(C(=O)O)c3)c2c1 | 21.7
COC(=O)[C@@]1(Cc2ccc(F)cc2)[C@H]2c3cc(C(=O)N4CCCC4)n(CCc4ccccn4)c3C[C@H]2CN1C(=O)c1ccccc1 | -64.1
Cc1ccc2nc(-c3ccc(NC(=O)CN4C(=O)NC(C)(c5ccc(OC(F)F)cc5)C4=O)cc3)sc2c1 (centres unmarked) | 12.4
